The values that follow come from PubChem BioAssay AID743382 (National Center for Advancing Translational Sciences (NCATS), 2014).

Calls of active or inactive are those of the source. Calls follow the shape of the full dose curve.

The experiment is described as follows: qHTS for Inhibitors of PI5P4K: BT474 Cell Proliferation Assay for Probe SAR. Particulars: CellTiter-Glo ATP luminescence, 72 h. An excerpt:
In addition to finding PI5P, we discovered the type II phosphatidylinositol 5-phosphate 4-kinase (PI5P4K) family (alpha, beta, gamma isoforms) that catalyze the conversion of PI5P to PI(4,5)P2. Alternatively, PI(4,5)P2 can also be synthesized through phosphatidylinositol-4-phosphate (PI4P) by the type I phosphatidylinositol 4-phosphate 5-kinases (PI4P5K). These PI5P4K enzymes therefore represent one way by which cells can regulate endogenous PI5P levels and play important roles in insulin signaling and in stress responses. […] A qHTS PI5P4K-alpha ADP-Glo assay was developed to identify specific modulators of human PI5P4K, phosphatidylinositol-5-phosphate 4-kinase (Type II PIPK). […]
BT474 cells were cultured in DMEM with 10% FBS and plated in 1536-well white solid-bottom tissue-culture treated plates at a density of 500 cells per 5 microL well. […] After 72 hours of incubation at 37 degrees C 5% CO2 the level of ATo was measured using the Cell Titer Glo luciferase-coupled ATP detection system from Promega. This assays monitors cells by quantitating the amount of ATP present by luciferase, which in the presence of ATP converts pro-luciferin into the luminescent luciferin product. A compound that inhibits cell proliferation would result in a decrease in luminescence. […] The luminescence was read on a Viewlux (Perkin Elmer) plate reader.
A general note: In qHTS, concentration-response curves come from the screen itself.
Turning to `O=C1Nc2ccc(C(=O)c3ccco3)cc2/C1=C/c1cc(Cl)c(O)c(Cl)c1`, the Potency is 10.5 µM (active).
